Source: ChEMBL document CHEMBL1157539, “Thousands of chemical starting points for antimalarial lead identification” (Nature, 2010)

How the values were obtained:
Format in all cases: functional
Plasmodium falciparum [1] = experiment: GSK_TCMDC: Inhibition of Plasmodium falciparum 3D7 in whole red blood cells, using parasite LDH activity as an index of growth. Test compounds present at 2uM
Plasmodium falciparum [2] = experiment: GSK_TCMDC: Inhibition of Plasmodium falciparum Dd2 in whole red blood cells, using parasite LDH activity as an index of growth. Test compounds present at 2uM
HepG2 = experiment: GSK_TCMDC: Percent inhibition of human HepG2 cell line. Test compounds present at 10uM.

Row | SMILES | Inhibition (Plasmodium falciparum [1]) [%] | Inhibition (Plasmodium falciparum [2]) [%] | Inhibition (HepG2) [%]
1 | Cc1cccc(-c2nn(-c3ccccc3)c3[nH]c(=O)c(CN4CCSCC4)cc23)c1 | 98 | 98 | 0
2 | c1ccc(CNc2cc(-c3ccccn3)nc(-c3ccccn3)n2)cc1 | 84 | 89 | 88
3 | Cc1cc(NC(=O)Nc2ccc3nccc(N4CCN(C)CC4)c3c2)ccc1Br | 100 | 100 | 31
4 | COc1ccc(NC(=O)/C=C/c2ccccc2Cl)cc1OCCN1CCC(N(C)C)CC1 | 89 | 19 | 18
5 | O=C(c1ccc([N+](=O)[O-])o1)N1CCN(c2nc3c(Cl)cccc3s2)CC1 | 91 | 87 | 0
6 | CC(CN(C)C)C(=O)Nc1cccc(-c2ccc(-c3nc4cc(C(F)(F)F)ccc4[nH]3)cc2)c1 (stereo not drawn) | 99 | 97 | 26
7 | CC(C)COc1cc(C(=O)Nc2cnc3ccccc3c2)ccc1[N+](=O)[O-] | 97 | 56 | 19
8 | COc1ccc2[nH]c3ccccc3c(=O)c2c1 | 87 | 75 | 0
9 | COc1cccc2c(NCCNc3ccnc4c(OC)cccc34)ccnc12.Cl | 93 | 86 | 11
10 | COc1ccc(C=CC(=O)NC(=O)c2ccccc2OC(=O)c2ccccc2)cc1OC | 87 | 90 | 12
11 | COc1cccc(C2C(C(=O)Nc3ccccc3)=C(C)N=c3sc(=Cc4ccc(O)cc4)c(=O)n32)c1 (stereo not drawn) | 97 | 97 | 15
